NPSR antag – antagonists of human neuropeptide S receptor cAMP signaling; 220,000 tested, 1% active; AID 1461; Potency, µM (doses to about 38.3 µM), usual class: inhibitors; CHO-NPSR cells, cAMP TR-FRET, antagonist mode; further: nearly all actives have a fitted effect of over 50% in size
Target sequence (Q6W5P4 whole entry, looked up): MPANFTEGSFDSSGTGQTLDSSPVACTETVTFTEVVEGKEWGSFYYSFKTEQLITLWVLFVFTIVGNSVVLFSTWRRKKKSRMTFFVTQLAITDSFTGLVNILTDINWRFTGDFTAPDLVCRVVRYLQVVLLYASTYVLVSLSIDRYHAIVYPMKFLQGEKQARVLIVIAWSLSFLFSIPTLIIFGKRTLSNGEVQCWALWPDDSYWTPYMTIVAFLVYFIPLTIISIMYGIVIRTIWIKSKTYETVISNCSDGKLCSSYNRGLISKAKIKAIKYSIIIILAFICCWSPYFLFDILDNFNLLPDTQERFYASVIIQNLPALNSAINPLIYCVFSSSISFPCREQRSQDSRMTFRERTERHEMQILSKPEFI
IMPase Li inh – membrane-permeable IMPase blocker, potentiated with lithium; 210,000 tested, 0.35% active; AID 1457; Potency, µM (series often up to 59.4 µM), hits mostly inhibitors; CHO-M1 cells, IP1 TR-FRET (IP-One), carbachol + lithium;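 further: IP1 builds up when IMPase is blocked and the TR-FRET signal falls; nearly all actives have a fitted effect of over 50% in size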
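Concentration–response in CHO-M1 cells, lithium-potentiated; 30 min at 37C. IP1 detected by competitive TR-FRET after 10 min lysis at RT. Hill-fitted AC50.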
ERK EGF block – inhibitors of EGF-stimulated ERK signaling pathway; HEK293-V1b, EGF-stimulated phospho-ERK AlphaScreen; Potency, µM (top dose mostly 11.5 µM), actives largely listed as inhibitors; 130,000 tested, 0.41% active; further: nearly all actives have a fitted effect of over 55% in size
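Stably V1b-transfected HEK293 cells; 30 min compound, then EGF 25 nM final for 5 min at 37C; 10 min lysis; phospho-ERK by AlphaScreen after 5 hr beads at room temperature.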
Large screens that a line does not name were inactive; ! = not active in a repeat. The entries come from a sample that favours hits as a whole. The call rests on the fitted dose curve; in most records, active means well fitted curve in the direction sought with a large enough effect; inconclusive means small, poorly fitted or top-dose-only effect, or another doubt; inactive means no such curve, though single readings can be large; an effect the other way counts as inactive or inconclusive.

CC1Cc2cc(/C(O)=C3/C(=O)C(=O)N(CCCn4ccnc4)C3c3ccncc3)ccc2O1 (stereo not drawn)	IMPase Li inh inconclusive (no result: ERK EGF block)
N#Cc1cnn(-c2ccccc2)c1NC(=O)CN1CCN(c2ccccc2)CC1	none (no result: IMPase Li inh)
O=P(c1ccccc1)(c1ccccc1)c1nc(-c2ccc(Cl)cc2)oc1N1CCOCC1	NPSR antag 10µM, ERK EGF block inconclusive
COc1ccc(CNC(=O)CSc2nc(-c3ccccc3)cc(-c3cccs3)c2C#N)cc1	NPSR antag 10µM (no result: ERK EGF block)
O=C1O/C(=C/c2ccccc2)c2ccccc21	none
O=C(NC(=S)NN1CCCCC1c1cccnc1)c1ccc(Br)cc1 (stereo not drawn)	ERK EGF block 14µM (no result: IMPase Li inh)
COc1cc2ncnc(NCCc3ccccc3)c2cc1OC	ERK EGF block 3.5µM
COc1ccc(-n2c(=O)c(C)nc3cncnc32)cc1	none (no result: NPSR antag)
O=C(O)c1cn(C2CC2)c2cc(N3CCNCC3)c(F)cc2c1=O	none (no result: NPSR antag)
COc1ccc2c(c1)C(=O)[C@H](OC(=O)Nc1ccc(OC(F)F)cc1)[C@@H](c1ccc(OC)c(Br)c1)O2	none (no result: NPSR antag)
COc1ccc2c(c1)c1ncn(CCN3CCCC3)c(=O)c1n2C	none (no result: IMPase Li inh, ERK EGF block)
N#Cc1ccc(CS(=O)(=O)c2nnnn2-c2ccccc2)cc1	none (no result: NPSR antag)
COc1ccc(-c2cc(-c3cccs3)c(C#N)c(SCC(=O)NCc3ccco3)n2)cc1	none (no result: ERK EGF block)
Cc1cc2ccccn2c1C(=O)c1ccc([N+](=O)[O-])o1	ERK EGF block 18µM
COC(=O)Cc1ccc(NC(=S)NCCSc2ccc(Cl)cc2)cc1	ERK EGF block 28µM (no result: IMPase Li inh)
O=C1c2ccccc2C(=O)c2c(O)ccc(O)c21	none (no result: NPSR antag)
O=C(Nc1nnc(SCc2ccccc2)s1)c1cc2c(s1)CCCC2	none (no result: ERK EGF block)
CCOC(=O)N=Nc1c(O)n(CC(=O)OC)c2ccccc12	none
CC(C)(C)c1ccc(OCC(=O)O)c(Cl)c1	none (no result: NPSR antag, ERK EGF block)
Cc1cc(C)c2c(c1)/C(=c1/sc3n(c1=O)CN(c1ccccc1)CN=3)C(=O)N2	NPSR antag inconclusive (no result: IMPase Li inh)
COc1cc(NS(=O)(=O)c2ccc(OC)c(C)c2C)c(OC)cc1Cl	NPSR antag 20µM (no result: ERK EGF block)
COc1ccccc1-c1cc(C(F)(F)F)nc(S(=O)(=O)CCCC(=O)NC(C)C)n1	NPSR antag inconclusive (no result: ERK EGF block)
COc1ccc(-c2nc(CN3CCN(c4cc(C)nc(C)c4)CC3)c(C)o2)c2ccccc12	none
N[C@@H](Cc1cc(I)c(Oc2ccc(O)cc2)c(I)c1)C(=O)O	none (no result: NPSR antag, ERK EGF block)
Cc1ccccc1NC(=O)CSc1nc(N)c(C#N)c(-c2cccs2)c1C#N	NPSR antag inconclusive, IMPase Li inh 5µM (no result: ERK EGF block)
Nc1c(C(=O)Nc2nc3ccccc3s2)sc2nc(-c3cccs3)ccc12	NPSR antag 10µM, IMPase Li inh 11µM (no result: ERK EGF block)
COC(=O)C1=C(C)NC(C)=C(C(=O)OCCCN2CCC(c3ccccc3)(c3ccccc3)CC2)[C@H]1c1cccc([N+](=O)[O-])c1	none (no result: NPSR antag)
c1ccc2c(c1)Cc1cc3cc4c(cc3nc1-2)OCO4	ERK EGF block inconclusive (no result: NPSR antag)
COc1ccccc1-c1nn2c(C3COc4ccccc4O3)nnc2s1 (stereo not drawn)	NPSR antag inconclusive, IMPase Li inh 32µM (no result: ERK EGF block)
COc1ccc(C2=NN(C(=O)c3cccs3)C(c3ccccc3O)C2)cc1 (stereo not drawn)	NPSR antag 10µM
N#CCCCS(=O)(=O)c1nc2ccccc2s1	none (no result: NPSR antag)
CCc1ccc(NC(=S)NC(=O)c2c(-c3ccccc3Cl)noc2C)cc1	none (no result: IMPase Li inh)
CC(C)(N=NC(C)(C)C1=NCCN1)C1=NCCN1	none (no result: NPSR antag, ERK EGF block)
CC(=O)SC1CC2=CC(=O)CC[C@]2(C)C2CC[C@@]3(C)[C@@H](CC[C@@]34CCC(=O)O4)C12 (stereo partly drawn)	NPSR antag inconclusive
O=C1c2ccccc2C(=O)c2c(Nc3ccc(CCO)cc3)ccc(O)c21	NPSR antag inconclusive, ERK EGF block 14µM (no result: IMPase Li inh)
CCCCC(CC)CNC(=O)CC1Nc2c3ccccc3nc(=S)n2C1=O (stereo not drawn)	IMPase Li inh 13µM
COc1cc2[nH]c(=S)nc(NCc3cccs3)c2cc1OC	none
COc1ccccc1NS(=O)(=O)c1cc(N2Cc3ccccc3C2=N)ccc1N1CCOCC1	NPSR antag 2.5µM
O=C(c1csnn1)N1CCC2(CCCN(Cc3cc(C(F)(F)F)cc(C(F)(F)F)c3)C2)CC1	none (no result: NPSR antag)
C(=C\c1ccccc1)/CN1CCN(C(c2ccccc2)c2ccccc2)CC1	NPSR antag 13µM!, ERK EGF block inconclusive
Cc1ccccc1NC(=O)CSc1nc2c(c(-c3ccco3)c1C#N)CCCC2	NPSR antag 10µM, IMPase Li inh inconclusive (no result: ERK EGF block)
C[C@]12C[C@@](C)(C=C1/C=C/c1ccc(C(F)(F)F)cc1)C(=O)C[C@H]2c1ccc(C(F)(F)F)cc1	none (no result: NPSR antag)
CCCCC1=CC2=C(c3ccco3)C(=O)C(C)(OC(=O)c3ccc(OC)cc3)C(=O)C2=CO1 (stereo not drawn)	none (no result: NPSR antag)
Cc1cc2ccccn2c1C(=O)c1cccc([N+](=O)[O-])c1	none
COc1ccc(OC)c(S(=O)(=O)Nc2cc(OC)c(Cl)cc2OC)c1	NPSR antag inconclusive (no result: ERK EGF block)
CCCCC(CC)CNC(=O)CCS(=O)(=O)c1cccc2nonc12 (stereo not drawn)	none (no result: ERK EGF block)
CO[C@@H](NC(N)=O)C(=O)O	none (no result: NPSR antag, ERK EGF block)
COCCn1c(=O)c(CCc2ccccc2)nc2cnc(Oc3cccc(Cl)c3)nc21	none (no result: NPSR antag)
CCCOc1ccc(/C(O)=C2/C(=O)C(=O)N(CCCOC)C2c2ccncc2)cc1 (stereo not drawn)	none (no result: ERK EGF block)
O=c1c(Br)c(Br)cnn1-c1ccccc1	NPSR antag 10µM, IMPase Li inh inconclusive
COc1ccc(Oc2nccc(-c3ccc(F)cc3)c2C#N)cc1	NPSR antag inconclusive, IMPase Li inh 28µM (no result: ERK EGF block)
O=C(O)c1cc2c([nH]c1=O)CCCC2	IMPase Li inh inconclusive (no result: ERK EGF block)
COC(=O)Cc1ccc(NC(=S)NCCO)cc1	none (no result: IMPase Li inh)
Cc1[nH]n(-c2ccccc2)c(=O)c1N=Nc1ccccc1	ERK EGF block 16µM
C=CC1=C(C)C2=NC1=CC1=NC(=CC3=NC(=CC4=NC(=C2)C(C)=C4CCC(=O)O)C(CCC(=O)O)=C3C)C(C=C)=C1C.[Zn]	none (no result: NPSR antag)
O=c1cc(-c2cccc(F)c2)[nH]c2cc(F)ccc12	none (no result: NPSR antag, ERK EGF block)
Nc1[nH]n(-c2ccccc2)c(=O)c1N=Nc1ccc2c(c1)OCO2	ERK EGF block 22µM (no result: IMPase Li inh)
O=c1c(-c2cc(F)cc(F)c2)nc2cnc(N3CCNCC3)nc2n1C1CC1	none (no result: NPSR antag, ERK EGF block)
COc1ccc(NC(=O)Cn2ncc(Cl)c(Cl)c2=O)cc1S(=O)(=O)N1CCOCC1	none
CC(C)c1ccc(C2C3CSCC=C3C(C#N)=C(N)C2(C#N)C#N)cc1 (stereo not drawn)	NPSR antag 10µM (no result: ERK EGF block)
COCCNc1nc(C)nc2c1nc(-c1ccccc1)n2CCN(C)C	none (no result: NPSR antag)
CCN(CC)C(=O)CSc1nc(N)c(C#N)c(-c2cccs2)c1C#N	none
COc1ccc(C2=NN(C(=O)c3cccs3)C(O)(C(F)(F)F)C2)cc1 (stereo not drawn)	ERK EGF block inconclusive
CCOC(=O)c1ccc(NC(=O)Cn2ncc(Cl)c(Cl)c2=O)cc1	NPSR antag 10µM

From PubChem
